We go through 40 compounds from PubChem BioAssay (NCI).

Structures are written as SMILES. “And” between values parts separate entries of the source, which are not always exact repeats. Equal values may be shown once. This is part of a sample that, as a whole, favours compounds with a hit. Of some 79,000 tested, about 15% had one in any assay. The source made the active and inactive calls. Rule as the data show it: active = growth inhibition above about 70%; inactive = the rest.

The nature of this test: NCI Yeast Anticancer Drug Screen. Data for the mlh1 rad18 strain (AID 175). The note with it: S. cerevisiae mlh1 rad18 strain growth inhibition; at 50.0 µM; stronger effect = higher value. An outline of the steps: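 Steps: expose repair-defective yeast to compound; measure growth; express inhibition against vehicle-treated controls.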
`CCC[As](=O)(O)CC(C)C`: the growth inhibition was -3.75% (inactive).
The result for `CCCOC(=O)c1cncn1C(C)c1ccccc1` (stereo not given) reads 31.4% (inactive); that for `C/C=C/CC1(C(C)C)C(=O)NC(=O)NC1=O`, -1.65% (inactive) and 8.4% (inactive).
The result for `NC(N)=NCCCCCCCCCCN=C(N)N` reads -10.3% (inactive); that for `O=C(Nc1ccc(S(=O)(=O)Nc2ccc(N=Nc3ccc(N=Nc4ccccc4)cc3)cc2)cc1)C(N1CC1)(N1CC1)N1CC1`, -7.35% (inactive).
The result for `CC1(C)C=C(NC(=O)N2CC2)C(C)(C)N1O` reads 1.45% (inactive); that for `CC1=CC(=O)NP(=O)(Oc2ccc(C)cc2)N1` (stereo not given), -4.4% (inactive).
For `CCCN(CCC)C(=O)CCl`, the growth inhibition was 9.4% (inactive).
The result for `O=[P+](O)c1ccccc1` reads -5.5% (inactive) and 1.3% (inactive); that for `CN(C)CCNC(=O)c1ccc([N+](=O)[O-])c(C(C)(C)C(=O)Nc2ccc(N(CCCl)CCCl)cc2)c1`, -24.9% (inactive).
The result for `CCCC(C)COC(=O)Cc1ccccc1` (stereo not given) reads 15.2% (inactive); that for `CCCCOC1OCN(C2CCCCC2)CC1(C)C` (stereo not given), 41.8% (inactive); that for `CN(C)P1P(N(C)C)P(N(C)C)P1N(C)C` (stereo not given), -1.2% (inactive).
Next, `C[CH2][Sn]([CH2]C)([CH2]C(=O)OC)[CH2]C(=O)OC`: -9.9% (inactive).
With `CCCP(=S)(CCC)P(=S)(CCC)CCC`, the growth inhibition is 20.9% (inactive).
For `CCC[N+](CCC)(CCC)CCC.[Ni+2].[SH2+]C([SH2+])=Nc1ccccc1.[SH2+]C([SH2+])=Nc1ccccc1`, the growth inhibition was 30.1% (inactive).
As to `CC(C)c1ccc(-n2c(=S)[nH]c3ccccc3c2=O)cc1`, the growth inhibition was 13.8% (inactive).
Take `C=CC(=O)NCO`: the growth inhibition was -12.3% (inactive).
Next, `CCNC(=O)C(C)Br` (stereo not given): 23.9% (inactive); `O=C1CCP(c2ccccc2)(c2ccccc2)(c2ccccc2)O1`: 7% (inactive).
The result for `O=C(N/N=C/c1cc(Br)cc(Br)c1[O-])c1ccccc1O.O=C(N/N=C/c1cc(Br)cc(Br)c1[O-])c1ccccc1O.[Cl-].[Fe+3]` reads 13.3% (inactive); that for `CC12CCC3C(CCC4(O)C=CCCC34C=O)C1(O)CC(O)C2c1ccc(=O)oc1` (stereo not given), -16.2% (inactive).
The result for `COc1cc2c(cc1OC)C13CCN4CC5=CCOC6CC(=O)N2C1C6C5CC43` (stereo not given) reads -0.6% (inactive) and -1.65% (inactive); that for `NC(=O)OCC(O)c1ccccc1` (stereo not given), 2.2% (inactive); that for `Clc1ccc([As](c2ccc(Cl)cc2)c2ccc(Cl)cc2)cc1`, 48.4% (inactive).
For `COc1ccc2c3c1O[C@]1(C)C34CCN(C)C(C2)C42C=C[C@@]1(OC)c1c(O)ccc(O)c12`, the growth inhibition is -0.9% (inactive).
Next, `CCOP(=S)(OCC)OP(=O)(CC)CC`: -2.55% (inactive).
In the case of `Cc1ccc(NC(=O)C(=O)C2C(=O)NC(=O)NC2=O)cc1C`, the growth inhibition was -23.2% (inactive).
With `O=C(Nc1ccc(O)cc1)c1c(O)[nH]c(=S)[nH]c1=O`, the growth inhibition is 4.65% (inactive).
For the compound `NCCCNCCCN`, the growth inhibition is -11.7% (inactive).
Next, `COc1cccc(N2C(=O)C3C(C2=O)C2(Cl)C(Cl)=C(Cl)C3(Cl)C2(Cl)Cl)c1` (stereo not given): 49.8% (inactive); `COCCCNP(=O)(OC(C)C)OC(C)C`: 14.8% (inactive); `CCCCCCCCCCCCCCCCCC(=O)NC(CC(=O)OCCCCCC)c1ccc(N(CCCl)CCCl)cc1` (stereo not given): 22.6% (inactive).
Next, `CC(=O)Oc1ccc([As](=O)(O)O)cc1`: 1.05% (inactive); `[Cl][Pd]([Cl])([Cl])[Cl].[NH-]CC[NH-].[NH-]CC[NH-].[Pd+2]`: 54.7% (inactive); `CC1(O)CCC(O)CC1CC(=O)O` (stereo not given): 11.4% (inactive).
The result for `CCCCCC[C@@H](O)[C@@H]1C2=C(C[C@H]([C@H](O)[C@@H]3CC=CC(=O)O3)CC3=C(C(=O)OC3=O)[C@@H]1O)C(=O)OC2=O` reads 19.6% (inactive).
Consider `CCCCCCOC(=O)C(N)Cc1ccc(OC)c(N(CCCl)CCCl)c1` (stereo not given), for which the growth inhibition is -2.7% (inactive).
Next, `CC1CCC2NCCNC2C1` (stereo not given): 23.4% (inactive); `CCOC(=O)C(Cc1ccc(N(CCCl)CCCl)cc1)NC(=O)C(N)CO` (stereo not given): 7.5% (inactive).
